# Screens: PubChem BioAssay, The Scripps Research Institute Molecular Screening Center
# MBD2 DNA inh: blocks human MBD2 binding to methylated DNA; 0.31% of 370,000 active; Q9UBB5; inhibition, % at 4.4 µM; AID 686964; TR-FRET, MBD2 binding to methylated oligonucleotide; in the data active = inhibition above about 13%
# UHRF1 binding: blocks human UHRF1 binding to methylated DNA | Q96T88 | UHRF1 binding to methylated oligo, TR-FRET | inhibition, % at 4.4 µM | 0.75% of 370,000 active | AID 687016;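 also: UHRF1 SRA domain binding a hemimethylated CpG hairpin DNA probe; 0% = median of test compound wells and 100% = reference inhibitor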
# Rin1 Abl inh: inhibitors of human Rin1-Abl protein interaction. TR-FRET Rin1/Abl binding, biochemical. inhibition, % at 7.35 µM. 0.4% of 360,000 active; in the data active = inhibition above about 5%, passing the limit was not always enough
# LEDGF integ inh: blocks HIV-1 LEDGF/p75-dependent DNA integration; TR-FRET IN-LEDGF/p75 DNA integration, Eu/Cy5; inhibition, % at 3.7 µM; 0.64% of 370,000 active; AID 743269;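 active = inhibition above the screen-wide mean plus 3 SD, cut at about 13% in these data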;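 also: signal is the Cy5 over europium emission ratio at 671 and 618 nm; 0% = plate median of compound wells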
# TCR CD3 inh: human TCR-CD3 binding inhibition | TAMRA-labeled TCR probe fluorescence, biochemical | inhibition, % at 9.4 µM | 0.37% of 360,000 active; in the data active = inhibition above about 19%;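 also: recombinant mutant TCR 2C K166C tagged with TAMRA read by polarization; 0% = receptor in buffer alone and 100% = receptor with positive control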
# UHRF1 ctr MBD2: inhibits human UHRF1 binding to methylated oligonucleotide, MBD2 counter-screen | AID 720530 | 25% of 1,000 active | inhibition, % at 4.4 µM | shares compounds with MBD2 DNA inh | TR-FRET;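 also: UHRF1 SRA domain binding a labeled hemimethylated CpG hairpin DNA; 0% = vehicle only and 100% = reference inhibitor with vehicle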
# MBD2 DBD conf: MBD2-DBD methyl-DNA binding inhibition, TR-FRET confirmation; AID 720531; TR-FRET MBD2-DBD binding to methylated oligonucleotide; 26% of 1,000 active; shares compounds with MBD2 DNA inh; inhibition, % at 4.4 µM; in the data active = inhibition above about 14%
# * hit, by the source's call; x = no result given; ! = not active in a repeat. The list is not random: actives were taken first. Their share in the collection is about 2%. Rule as the data show it, unless noted: active = inhibition above about 21%; inactive = the rest.
SMILES,MBD2 DNA inh,UHRF1 binding,Rin1 Abl inh,LEDGF integ inh,TCR CD3 inh,UHRF1 ctr MBD2,MBD2 DBD conf
Cc1ccc(C(=O)Cc2ccccc2)o1,0.3,-0.2,2.5,-0.2,6.8,x,x
OCCCNCc1ccc(N(c2ccccc2)c2ccccc2)cc1,2.1,5.0,0.9,-3.3,-2.3,x,x
COc1ccc2nc3cc(Cl)ccc3c(Nc3cc(CN4CCCC4)c(O)c(CN4CCCC4)c3)c2n1,55.1*,72.1*,-11.1,1.9,6.7,85.9*,88.1*
CCCCNc1c(-c2ccc(OC)c(SC(C)CC)c2)nc2ccc(C)cn12 (stereo not drawn),13.8*!,-2.3,3.3,1.3,-5.2,8.6,2.8
Cc1ccc2cccc(OCC(=O)Nc3cccc(S(=O)(=O)N4CCCC4)c3)c2n1,17.3*,18.7,2.1,-2.8,-4.3,-1.7,2.5
COC(=O)C[C@H]1C[C@H]2c3cc(NS(=O)(=O)c4ccc(OC)cc4)ccc3O[C@H]2[C@H](CO)O1,20.6*,11.6,2.4,-2.1,3.5,8.8,2.6
CC(=O)OC[C@@H]1CN(Cc2ccccc2)C[C@H](n2ccc3c(N)ncnc32)O1,35.8*,1.2,-1.9,-0.2,0.8,10.6,2.4
COC(=O)[C@]12C[C@H](CC(=O)NCCCCc3ccccc3)C(=O)N(Cc3ccccc3)C1=C[C@H](C(C)C)O[C@@H]2C1CC1,-1.6,2.1,x,6.4,-6.1,x,x
CC1(C(=O)NCc2cccc(C(F)(F)F)c2)CCN1Cc1ccc2ccccc2c1 (stereo not drawn),-5.8,-0.2,2.1,-1.2,1.1,x,x
COC(=O)C1=C(O)/C(=C\c2ccc(CNC(=O)C(=O)Nc3ccc(C)cc3)o2)N=C1C,2.1,0.3,3.4,2.4,-1.5,x,x
Cc1ccc(S(=O)(=O)N2CCN(C(=O)c3ccc(-n4cncn4)c([N+](=O)[O-])c3)CC2)c(C)c1,0.3,0.4,0.5,-2.4,-1.5,x,x
N#Cc1cccc(NC(=O)c2cc(C3CCCCN3C(=O)c3ccc4c(c3)CCO4)on2)c1 (stereo not drawn),53.2*,12.0,-1.3,-1.4,4.8,4.3,3.3
c1ccc(-c2ccccc2OCCCCn2ccnc2)cc1,-1.4,0.1,-0.3,1.2,4.0,x,x
CCN(CC)C(=O)c1ccc2sc([C@H]3C[C@H](O)[C@@H](CO)O3)nc2c1,21.1*,2.9,-0.9,-5.5,-4.4,4.8,2.2
COc1cc(OC)cc(-c2oc3cccnc3c2C#CCCO)c1,20.8*,2.2,0.6,0.5,-2.9,1.7,0.3
O=C1C=C(NCc2ccco2)CCC1,-1.6,-1.6,0.2,-0.6,-0.6,x,x
COC(C(=O)N1CCC(CCC(=O)Nc2ccccc2)CC1)c1ccccc1 (stereo not drawn),15.2*,26.6*,-0.2,-3.1,-6.7,3.5,3.6
CC(CN1CCCCC1)OC(=O)c1ccccc1F (stereo not drawn),-1.1,1.5,0.9,-3.9,-6.9,x,x
CCOC(=O)[C@]12CCCC3=C1N(CCC3)C(=O)[C@@H](CC(=O)N1CCN(C(=O)C3CC3)CC1)C2,2.5,1.8,x,-0.2,x,x,x
O=C(Cn1cc(COc2cccc([N+](=O)[O-])c2)nn1)c1ccc(O)cc1,13.3*,21.3*,-3.1,5.7,-1.2,10.6,9.3
CNC12CCc3cc(OC)c(OC)c(c31)-c1cc3c(cc1C2)OCO3 (stereo not drawn),22.8*,29.8*,x,11.7,-6.8,11.2,8.7
Nc1nc(COC(=O)c2ccco2)nc(Nc2ccccc2)n1,2.1,2.6,0.9,-4.1,-5.5,x,x
Oc1cc(NCc2ccc(F)cc2)cc2cccnc12,-9.6,-8.2,0.0,11.9,1.6,x,x
CCOc1cc(N2CCOCC2)c(OCC)cc1NC(=O)COC(=O)c1cc(C)oc1C,15.4*,4.0,1.8,-6.4,-0.9,13.4,3.1
O=C(NNC(=O)c1cccc2ccccc12)c1ccc(Cl)c(Cl)c1,66.4*,-2.5,-2.6,0.0,4.1,1.7,0.2
COC(=O)c1ccc(C(=O)OC)c(NC(=O)Cc2cccs2)c1,16.2*,20.0,0.3,1.3,8.7,21.6*,15.4*
CCCS(=O)(=O)NC(=O)C1(C)CCN(C(=O)COc2ccc(Cl)cc2Cl)C1 (stereo not drawn),-2.6,0.4,1.6,0.1,-1.7,x,x
C=CCOc1ccc(CNCC2CCCO2)cc1 (stereo not drawn),21.9*,38.5*,-0.2,13.0,1.1,7.2,0.9
CCN1CCN(S(=O)(=O)c2ccc(Cl)c(C(=O)N(C)CCOc3ccc(Cl)cc3)c2)CC1,2.3,-0.9,2.4,3.2,-0.6,x,x
